Source: PubChem BioAssay (National Center for Advancing Translational Sciences (NCATS))
In the library only some 19% were active in any assay of this set; here they are far more common.
ELG1 repair inh: blocks ELG1-dependent DNA repair in HEK293T cells | Potency, µM (series often up to 46.1 µM), for the others: at the highest dose activity change, negative = inhibition, actives largely listed as inhibitors | HEK293T ELG1-luciferase reporter, luminescence, 16 h; DNA damage induced by 5-fluorouridine | actives 2.3% (n = 330,000); also: potency is read from the fitted curve at half-maximal effect; nearly all actives have a fitted effect of over 55% in size
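Cells (2,000 per well) received 5-fluorouridine plus test compound or DMSO and were incubated 16 hr at 37 °C, 5% CO2. Luciferase activity was read by luminescence 30 min after ONE-Glo addition; signal suppression marked inhibition of damage-induced ELG1 function.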
DT40 TDP1 no CPT: qHTS for Inhibitors of human tyrosyl-DNA phosphodiesterase 1 (TDP1): qHTS in cells in absence of CPT. DT40 Tdp1-/- hTDP1 cells, no CPT, ATP luminescence, 48 h. actives 15% (n = 420,000). Potency, µM (highest dose often 46.2 µM), for inactives: top-dose activity change, negative = growth inhibition, most hits filed as inhibitors; also: potency is read from the fitted curve at half-maximal effect; nearly all actives have a fitted effect of over 55% in size
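No-CPT arm: Tdp1-/-;hTDP1 DT40 cells (400/well) plus compounds, incubated ≥48 hr at 37 °C. Readout CellTiter-Glo luminescence.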
IL1B secr inh: inhibitors of inflammasome signaling (IL-1 beta secretion) | THP-1 LPS/ATP IL-1B secretion, AlphaLISA, 16 h; stronger effect = lower value | activity change, % at 57.5 µM | AID 743279 | actives 4.7% (n = 360,000); in the data active = activity change below about -50%; inconclusive = mostly about -30% to -49%
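Secreted IL-1B measured by AlphaLISA bead assay after 16 h compound exposure of THP-1 cells; compounds (final up to 57.5 uM) added 1 h before LPS (250 ng/mL) and ATP (1.25 mM) stimulation; lower signal means less secretion.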
Giardia kill: Giardia lamblia killing | activity change, % at 7.66 µM, hits read low | actives 0.15% (n = 340,000) | Giardia lamblia trophozoite viability | AID 540267; in the data active = activity change below about -80%; inconclusive = between about -30% and that limit;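 also: parasites exposed to compound for two days anaerobically before the ATP read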
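Trophozoites 100 cells/well + cpd; 48 hrs, 37 deg C, anaerobic. ATPLite 1-Step added, 15-30 min RT, luminescence read (ATP-based viability).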
TDP1 cell CPT: DT40-hTDP1 cell growth loss with CPT | Potency, µM (highest dose often 46.2 µM), for the others: top-dose activity change, negative = growth inhibition, most hits filed as inhibitors | actives 12% (n = 420,000) | chicken DT40 Tdp1-/-;hTDP1 cells + 20 nM CPT, ATP luminescence, 48 h | AID 686979; also: potency is read from the fitted curve at half-maximal effect; nearly all actives have a fitted effect of over 55% in size
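Cell growth measured by CellTiter-Glo luminescence after a minimum 48 h, 37 C compound exposure with 20 nM CPT in Tdp1-knockout DT40 cells stably expressing hTDP1, seeded 400/well; qHTS titration format.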
TDP1 block: blocks human tyrosyl-DNA phosphodiesterase 1. recombinant TDP1, AlphaScreen DNA substrate cleavage. Potency, µM (top dose mostly 130 µM), inactives show top-dose activity change, negative = inhibition, usual class: inhibitors. actives 0.28% (n = 350,000). AID 485290; also: potency is read from the fitted curve at half-maximal effect; nearly all actives have a fitted effect of over 40% in size
Target sequence (Q9NUW8 whole entry, looked up): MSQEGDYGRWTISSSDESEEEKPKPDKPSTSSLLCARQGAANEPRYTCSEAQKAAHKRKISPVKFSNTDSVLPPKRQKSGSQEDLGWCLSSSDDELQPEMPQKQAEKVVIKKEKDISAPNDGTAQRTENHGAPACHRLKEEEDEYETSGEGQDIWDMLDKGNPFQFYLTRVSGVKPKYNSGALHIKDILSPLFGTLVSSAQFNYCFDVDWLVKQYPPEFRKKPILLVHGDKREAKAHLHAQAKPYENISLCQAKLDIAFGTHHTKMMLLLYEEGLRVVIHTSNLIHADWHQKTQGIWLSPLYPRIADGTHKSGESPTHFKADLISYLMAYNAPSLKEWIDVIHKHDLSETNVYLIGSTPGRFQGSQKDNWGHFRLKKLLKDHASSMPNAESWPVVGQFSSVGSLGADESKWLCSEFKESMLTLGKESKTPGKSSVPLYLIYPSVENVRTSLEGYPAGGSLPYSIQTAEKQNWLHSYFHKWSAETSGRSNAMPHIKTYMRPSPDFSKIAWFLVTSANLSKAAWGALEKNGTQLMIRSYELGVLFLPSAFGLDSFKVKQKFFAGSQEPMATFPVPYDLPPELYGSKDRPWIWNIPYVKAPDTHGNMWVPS
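Here, a 5' biotin and 3' phosphotyrosine-FITC DNA oligonucleotide reports Tdp1 activity: intact substrate bridges AlphaScreen beads, while cleavage leaves a 3' phosphate and drops signal. All incubations at room temperature.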
* marks the source's active call; other numbers are inactive results; [ ] = another dose, or the depositor's remark. Unless noted, calls follow the shape of the dose curve; as a rule, active = well fitted curve in the direction sought with a large enough effect; inconclusive = small, poorly fitted or top-dose-only effect, or another doubt; inactive = no such curve, though single readings can be large; an effect the other way counts as inactive or inconclusive. % is scaled to controls: 0 for no effect and ±100 for the full control effect.

How did CC(=O)N1c2ccccc2C2(O)N=C(C)SC12 (stereo not drawn) do in these assays?
ELG1 repair inh: -3%; DT40 TDP1 no CPT: inconclusive; IL1B secr inh: 0; Giardia kill: 15; TDP1 cell CPT: 16µM*; TDP1 block: -2%

Results for COc1ccc(Nc2nnc(-c3ccc(C(N)=O)cc3)c3ccccc23)cc1 ?
ELG1 repair inh: inconclusive; DT40 TDP1 no CPT: inconclusive; IL1B secr inh: inconclusive; Giardia kill: -19; TDP1 cell CPT: inconclusive

How did CCCCOCCCNC(=O)C[C@@H]1C[C@@]2(C(=O)OCC)CCCC=C2N(Cc2cccc3ccccc23)C1=O do in these assays?
DT40 TDP1 no CPT: 13µM*; IL1B secr inh: inconclusive; TDP1 cell CPT: 18µM*

What do the screens show for `CC(=O)OC[C@@H]1O[C@H](C/C=N\OC[C@@H](O)COCc2ccco2)C=C[C@@H]1OC(C)=O`?
TDP1 block: 6%[21 µM]

What do the screens show for `COc1ccc(-c2cc(-c3nnc(COC(=O)C4CC4C)o3)c3ccccc3n2)cc1OC` (stereo not drawn)?
ELG1 repair inh: 9.2µM*; DT40 TDP1 no CPT: 16µM*; IL1B secr inh: -53*; Giardia kill: -12; TDP1 cell CPT: 21µM*; TDP1 block: 5%

Results for Cc1cc(C)nc(NC(=O)C(c2ccccc2)c2ccccc2)n1 ?
ELG1 repair inh: -1%; DT40 TDP1 no CPT: -22%; IL1B secr inh: -17; Giardia kill: 7; TDP1 cell CPT: inconclusive; TDP1 block: 4%

What do the screens show for `CCOC(=O)C(=O)Nc1c(C(=O)Nc2cccc(F)c2)oc2ccccc12`?
DT40 TDP1 no CPT: -14%; TDP1 cell CPT: -5%; TDP1 block: 4%

How did COc1ccc(C2=C(C)C(=O)N(Cc3ccc(C(=O)NC(C)c4ccccc4)cc3)S2(=O)=O)cc1 (stereo not drawn) do in these assays?
DT40 TDP1 no CPT: -20%; TDP1 cell CPT: -12%; TDP1 block: 5%

How did O=C(CCC1CCCN(Cc2ccc3c(c2)OCCO3)C1)NCc1ccc(F)c(F)c1 (stereo not drawn) do in these assays?
ELG1 repair inh: -4%; DT40 TDP1 no CPT: -30%; IL1B secr inh: -4; Giardia kill: 2; TDP1 cell CPT: -26%

What do the screens show for `COc1ccc(C2CC(c3cccc(C(F)(F)F)c3)=NN2c2ccc(S(N)(=O)=O)cc2)cc1` (stereo not drawn)?
ELG1 repair inh: -3%; DT40 TDP1 no CPT: 26µM*; IL1B secr inh: inconclusive; Giardia kill: -16; TDP1 cell CPT: inconclusive; TDP1 block: -9%[56.1 µM]

Results for Cc1ccc(CNC(=O)Cn2cc(S(=O)(=O)Cc3ccccc3F)c3ccccc32)cc1 ?
DT40 TDP1 no CPT: inconclusive; TDP1 cell CPT: 15µM*; TDP1 block: 4%

How did COc1ccc(S(=O)(=O)Nc2cc3c(cc2NCc2ccccc2)n(C)c(=O)n3C)cc1OC do in these assays?
DT40 TDP1 no CPT: 21µM*; TDP1 cell CPT: inconclusive; TDP1 block: 2%

What do the screens show for `CC(C)CCN(C(=O)CNC(=O)c1ccco1)C(C(=O)NC1CCCCC1)c1cccnc1` (stereo not drawn)?
ELG1 repair inh: 7%; DT40 TDP1 no CPT: -16%; IL1B secr inh: 16; Giardia kill: -3; TDP1 cell CPT: 3%; TDP1 block: 4%

How did COCc1c(C(=O)OCC(=O)NCCN2C(=O)CSC2=O)oc2ccccc12 do in these assays?
ELG1 repair inh: 15%; DT40 TDP1 no CPT: -14%; IL1B secr inh: 4; Giardia kill: 0; TDP1 cell CPT: -19%; TDP1 block: 5%

How did CN1C(=S)SC(/[N+]([O-])=C/c2ccc(Cl)cc2)C1(C)C (stereo not drawn) do in these assays?
ELG1 repair inh: 4%; DT40 TDP1 no CPT: -5%; IL1B secr inh: 16; Giardia kill: -3; TDP1 cell CPT: -2%; TDP1 block: inconclusive

Results for Cc1ccc(N2C(=O)C3C4CC(=O)C(c5ccccc54)C3C2=O)cc1C (stereo not drawn) ?
ELG1 repair inh: -9%; DT40 TDP1 no CPT: inconclusive; IL1B secr inh: inactive; Giardia kill: -12; TDP1 cell CPT: -20%; TDP1 block: 0%

What do the screens show for `CSc1cc(C)c(OCC(=O)Nc2c(C)nn(C)c2C)c(C)c1`?
ELG1 repair inh: 3%; DT40 TDP1 no CPT: inconclusive; IL1B secr inh: 0; Giardia kill: 10; TDP1 cell CPT: 15µM*; TDP1 block: 2%

Results for CN(CC1CCCO1)S(=O)(=O)c1ccc(C(=O)Nc2nnc(-c3ccccc3)o2)cc1 (stereo not drawn) ?
ELG1 repair inh: inconclusive; DT40 TDP1 no CPT: 8.2µM*; IL1B secr inh: 100; Giardia kill: 8; TDP1 cell CPT: 18µM*; TDP1 block: 8%

What do the screens show for `Cc1cccnc1C(NC(=O)C1CCN(CCCOc2ccccc2)CC1)c1ccc(F)cc1` (stereo not drawn)?
DT40 TDP1 no CPT: inconclusive; IL1B secr inh: -17; TDP1 cell CPT: inconclusive

Results for Cc1ccc(CCNC(=O)C2CCN(S(=O)(=O)c3ccc4c(ccn4C)c3)CC2)cc1 ?
DT40 TDP1 no CPT: inconclusive; TDP1 cell CPT: inconclusive; TDP1 block: 7%

How did Cc1nc2ccc(C(=O)N3c4ccccc4CC3C)cc2s1 (stereo not drawn) do in these assays?
ELG1 repair inh: -11%; DT40 TDP1 no CPT: inconclusive; IL1B secr inh: 32; Giardia kill: 7; TDP1 cell CPT: 23µM*; TDP1 block: 3%

Results for CC(=O)Nc1ccc(-c2ccnc3c2CC(C(=O)Nc2ccc4c(c2)OCO4)O3)cc1 (stereo not drawn) ?
DT40 TDP1 no CPT: 8.2µM*; IL1B secr inh: -24; TDP1 cell CPT: 6.5µM*

Results for C=CCn1c(=O)c(C(=O)NCc2ccc3c(c2)OCO3)c(O)c2cc(OC)c(OC)cc21 ?
ELG1 repair inh: 20%; DT40 TDP1 no CPT: 18µM*; IL1B secr inh: -21; Giardia kill: -29; TDP1 cell CPT: inconclusive; TDP1 block: 3%

How did Cc1nn2c(-c3cccc(NC(=O)c4ccccc4)c3)nnc2c2ccccc12 do in these assays?
DT40 TDP1 no CPT: 2.9µM*; TDP1 cell CPT: 4.6µM*; TDP1 block: -1%

Results for COc1cccc(CNc2nc(Cl)nc3nc[nH]c23)c1 ?
DT40 TDP1 no CPT: 7.9µM*; Giardia kill: -4; TDP1 cell CPT: 16µM*; TDP1 block: 0%

What do the screens show for `CCOC(=O)[C@H]1[C@H]2COc3ccc(Br)cc3[C@@H]2N2C(=O)c3cc(Br)ccc3NC(=O)[C@@]12C`?
ELG1 repair inh: -24%; DT40 TDP1 no CPT: 18µM*; IL1B secr inh: -14; Giardia kill: 3; TDP1 cell CPT: inconclusive; TDP1 block: 1%
